In ChEMBL document CHEMBL1157539, “Thousands of chemical starting points for antimalarial lead identification” (Nature, 2010):
Where “and” joins values, the source holds several entries; their conditions need not be identical. Equal values may be shown once.

Assays:
Assay type in all cases: functional
Plasmodium falciparum [1] = assay: GSK_TCMDC: Inhibition of Plasmodium falciparum 3D7 in whole red blood cells, using parasite LDH activity as an index of growth. Test compounds present at 2uM
Plasmodium falciparum [2] = assay: GSK_TCMDC: Inhibition of Plasmodium falciparum Dd2 in whole red blood cells, using parasite LDH activity as an index of growth. Test compounds present at 2uM
HepG2 = assay: GSK_TCMDC: Percent inhibition of human HepG2 cell line. Test compounds present at 10uM.

Row | SMILES | Inhibition (Plasmodium falciparum [1]) [%] | Inhibition (Plasmodium falciparum [2]) [%] | Inhibition (HepG2)
1 | Cc1ccc2c(=NN=Cc3ccc(N(C)C)cc3)cc(C)[nH]c2c1 | 99 | 46 | 0%
2 | CN(C)CCCNc1c2ccccc2nc2ccccc12 | 91 | 4 | 31%
3 | O=C(Nc1cccc(CN2CCCN(Cc3cccnc3)CC2)c1)c1ccc(Cl)c(Cl)c1.O=C(O)C(F)(F)F | 84 | 19 | 16%
4 | COc1cncc(/C=C/c2cncc(C(=O)NCCc3ccc(Cl)cc3Cl)c2)c1 | 99 | 49 | 0%
5 | CC(C)C[C@H](NC(=O)c1cc(-c2ccc(C(C)(C)C)cc2)no1)C(=O)O.CC(C)C[C@H](NC(=O)c1conc1-c1ccc(C(C)(C)C)cc1)C(=O)O | 95 | 6 | 3%
6 | COc1ccc(NC(=O)C2c3ccccc3C(=O)N(C3CCCC3)C2c2cccs2)c(OC)c1 (stereo not given) | 84 | 54 | 3%
7 | COc1ccc(Cl)cc1-c1nc(C(=O)NCCN2CCCCC2)c(C)s1.O=C(O)C(F)(F)F | 97 | 10 | 16%
8 | COc1ccc(-c2cc3ncn(CC(=O)N4CCN(c5cccc(OC)c5)CC4)c(=O)c3s2)cc1 | 84 | 26 | 49%
9 | CCCCC([C@@H](Cc1ccc2ccccc2c1)C(=O)N[C@H](C(=O)NC)C(C)(C)C)N(O)C=O (stereo not given in full) | 100 | 97 | 0%
10 | CNc1ccc(CNCc2cccc(-c3ccc(-c4nc5cc(C(F)(F)F)ccc5[nH]4)cc3)c2)cc1.O=C(O)C(F)(F)F | 100 | 100 | 21%
11 | COc1ccc(C=Cc2cc(=N)c3ccccc3[nH]2)cc1.I | 93 | 16 | 38%
12 | Cc1ccc2oc3cc(-c4nnn[nH]4)ccc3c(=O)c2c1 | 97 | 96 | 2%
13 | COc1ccc(C(=O)COc2cccc(/C=C/C(=O)O)c2)cc1OC | 84 | 28 | 44%
14 | Cc1cccc2nc(-c3ccc(-c4cccc(CNC(C)C)c4)s3)[nH]c12.O=C(O)C(F)(F)F | 100 | 97 | 12%
15 | Cc1nc(-c2nc(NCc3ccc4c(c3)OCO4)ncc2-c2ccsc2)sc1C | 97 | 77 | 7%
16 | Cc1ccc(Cn2ncc(NC3CCNCC3)c(Cl)c2=O)cc1NC(=O)Nc1ccc(-c2ccccc2)cc1.O=C(O)C(F)(F)F | 99 | 61 | 18%
17 | CC(Oc1c(C2CCN(CCCCNC(=O)c3ccc(-c4ccc(Cl)cc4)cc3)CC2)ccc2c1CCCC2)C(N)=O (stereo not given) | 99 | 16 | 100%
18 | CCCC(C)NC(=O)c1cnn(-c2ccc(C(C)(C)C)cc2)c1OCc1ccc(Br)cc1 (stereo not given) | 84 | 64 | 17%
19 | Br.CC(C)(C)c1ccc(OCCCON2C(N)=NC(N)=NC2(C)C)cc1 | 93 | 76 | 77%
20 | O=C(NC1CCN(c2ccnc(Nc3ccc(F)cc3)n2)C1)c1cc2ccccc2s1 (stereo not given) | 99 | 80 | 6%
21 | COc1cc2c(cc1S(=O)(=O)c1ccc(NC(=O)Nc3ccc(F)cc3)cc1)CCN(C)CC2.Cl | 99 | 55 | 0%
22 | Br.c1ccc(-c2ccc(-c3csc(Nc4ccncc4)n3)cc2)cc1 | 100 | 97 | 30%
23 | OC(CN1CCN(C2CCCCC2)CC1)Cn1c2ccccc2c2cc(Br)ccc21 (stereo not given) | 97 | 89 | 14%
24 | Cc1cc(C2CCN(CCCCNC(=O)c3ccc(NC(=O)c4ccc(Cl)cc4)cc3)CC2)c(C)cc1OC(C)C.Cl | 100 | 92 | 22%
25 | Cc1cc(-c2cccc(CNC3CCCC3)c2)ccc1S(=O)(=O)NCCN1CCCC1.O=C(O)C(F)(F)F | 81 | 7 | 38%

Row | SMILES | Inhibition (Plasmodium falciparum [1]) [%] | Inhibition (Plasmodium falciparum [2]) [%] | Inhibition (HepG2)
26 | CN(c1ccc(C(=O)N[C@@H](CCC(=O)O)C(=O)O)cc1)S(=O)(=O)c1ccc2nc(N)[nH]c(=O)c2c1 | 97 | 3 | 16%
27 | COc1ccccc1N=C1SC(=Cc2cn(CC(=O)N3CCCc4ccccc43)c3ccccc23)C(=O)N1C1CCCCC1 | 100 | 99 | 10%
28 | Br.Oc1ccc2nc(N3CCNCC3)nc(NCCCc3ccccc3)c2c1 | 100 | 0 | 14%
29 | O=C(NCCCCN1CCCC2c3ccc(O)cc3CCC21)c1ccc(-c2ccccc2)cc1 (stereo not given) | 96 |  | 32% and 26%
30 | COC(=O)c1ccc(-c2ccc(C(=O)NCC3CCN(c4nc(N)c5cc(OC)c(OC)cc5n4)CC3)cc2)cc1 | 98 | 100 | 53%
31 | Cc1cccc2nc(-c3ccc(-c4cccc(NC(=O)NCc5ccccc5)c4)cc3)[nH]c12 | 95 | 0 | 25%
32 | Nc1c(Cl)cc(C(O)CNCCCCCCCCCc2ccccn2)cc1Cl (stereo not given) | 98 | 83 | 9%
33 | Cc1ccc(CNC(=N)NC(=O)c2nc(Cl)c(NCc3ccc(Cl)cc3)nc2N)c(C)c1 | 100 | 100 | 28%
34 | COc1ccc(CCNCCCCCCNCCc2ccccc2Cl)cc1OC.Cl | 96 | 3 | 13%
35 | O=C(N[C@@H](Cc1ccccc1)C(=O)NCCN1CCCCC1)c1ccc(O)c(-c2ccc(Cl)c(Cl)c2)c1 | 99 | 97 | 6%
36 | CC12CN3CC(C)(CN(C1)C3c1cc(Br)ccc1O)C2O (stereo not given) | 98 | 2 | 5%
37 | Cc1noc(C)c1C(=O)N1CCCC(c2[nH]c3c(C)cccc3c2-c2ccncc2)C1.Cl (stereo not given) | 100 | 100 | 16%
38 | Cc1cccc2nc(-c3cccc(-c4cccc(CN5CCN(c6ccncc6)CC5)c4)c3)[nH]c12.O=C(O)C(F)(F)F | 100 | 96 | 47%
39 | Nc1nc(N)c2cc(S(=O)(=O)c3ccc4ccccc4c3)ccc2n1 | 95 | 51 | 14%
40 | COc1cccc(OC)c1C(=O)Nc1cccc(-c2nn3ccccc3c2-c2ccnc(Nc3cccc(F)c3)n2)c1 | 95 | 38 | 3%
41 | CN1CCN(CCCCCCNc2c3ccccc3nc3ccccc23)CC1.Cl | 100 | 0 | 35%
42 | Cc1ccc(C2CCN(CCCCNC(=O)c3ccc(NC(=O)c4ccc(Cl)cc4)cc3)CC2)c(C)c1.Cl | 96 | 10 | 23%
43 | CN1CCN(Cc2cccc(-c3ccc4c(Nc5cc(O)c(Cl)cc5F)ccnc4c3)c2)CC1 | 100 | 100 | 0%
44 | O=C(/C=C/c1ccc(Cl)c(Cl)c1)NCCCCCN1CCC(NC(=O)c2ccc(F)cc2)CC1 | 100 | 13 | 14%
45 | O=C(Nc1ccccc1Cl)c1cc2ccccc2cc1O | 94 | 72 | 2%
46 | O=C(Nc1cccc(CN2CCN(Cc3cccc(O)c3)CC2)c1)c1cc2ccccc2s1.O=C(O)C(F)(F)F | 86 | 54 | 13%
47 | COc1ccc(CCn2c(=N)c(C(=O)NCc3cccnc3)cc3c(=O)n4cccc(C)c4nc32)cc1 | 92 | 12 | 5%
48 | COc1ccc2nc(C)cc(Nc3ccc(Cl)c(Cl)c3)c2c1 | 100 | 99 | 30%
49 | Cc1cnc(N)c(/C=C/c2cncc(C(=O)NCCc3ccc(Cl)cc3Cl)c2)c1.Cl |  | 100 | 2%
